Experimental data taken from PubChem BioAssay (EPA / NIEHS).
“And” between values parts separate entries of the source, which are not always exact repeats. Equal values may be shown once. Inconclusive results are not listed. The source made the active and inactive calls. How the source made its calls: active means hit-call score of the fitted dose curve at least 0.9, where 1 is the maximum; inconclusive means response in the unintended direction; inactive means score below 0.9.

What follows are molecules tested against Cellular tumor antigen p53 (Homo sapiens) (UniProt P04637) (assay: TOX21_p53_BLA_p5_ratio: Tox21 HCT-116 p53 Agonism Beta-lactamase Assay, Ratio, Phase 5 (AID 2283599)).
Cellular tumor antigen p53 (Homo sapiens), sequence (P04637 whole entry, looked up, the tested form may be a part): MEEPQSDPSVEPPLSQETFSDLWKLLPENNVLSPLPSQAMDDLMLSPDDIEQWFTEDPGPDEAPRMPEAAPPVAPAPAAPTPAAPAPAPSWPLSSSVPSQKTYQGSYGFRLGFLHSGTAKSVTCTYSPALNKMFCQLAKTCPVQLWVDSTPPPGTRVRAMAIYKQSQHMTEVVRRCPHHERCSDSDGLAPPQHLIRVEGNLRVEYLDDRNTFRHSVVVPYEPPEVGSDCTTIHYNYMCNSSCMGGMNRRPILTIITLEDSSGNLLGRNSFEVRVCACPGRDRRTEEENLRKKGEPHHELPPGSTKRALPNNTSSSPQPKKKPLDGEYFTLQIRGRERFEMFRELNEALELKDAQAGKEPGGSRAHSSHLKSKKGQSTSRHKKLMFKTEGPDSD
From the text: TOX21_p53_BLA_p5 is a cell-based, single-readout assay that uses HCT116, a human intestinal cell line, […] in a 1536-well plate.TOX21_p53_BLA_p5_ratio is an assay readout measuring reporter gene via receptor activity and designed using inducible reporter (beta lactamase induction) detected with GAL4 b-lactamase reporter gene. The signal is derived from the ratio of cleaved (ch2) to uncleaved (ch1) reporter gene substrate used as the measure of target activity.Data from the assay component TOX21_p53_BLA_p5_ratio was analyzed into 1 assay endpoint. This assay endpoint, TOX21_p53_BLA_p5_ratio, was analyzed in the positive analysis fitting direction relative to DMSO as the negative control and baseline of activity. Using a type of inducible reporter, gain-of-signal activity can be used to understand changes in the reporter gene as they relate to the gene TP53. Furthermore, this assay endpoint can be referred to as a primary readout, because this assay has produced multiple assay endpoints and this ratio serves a reporter gene function to understand target activity. To generalize the intended target to other relatable targets, this assay endpoint is annotated to the DNA binding intended target family, where the subfamily is tumor suppressor.
Thawing Method: Place 14 mL of pre-warmed thaw medium into a 15 mL of conical tub. Remove the vial of cells to be thawed from liquid nitrogen and thaw rapidly by placing at 37C in a water bath with gentle agitation for 1-2 minutes. Decontaminate the vial by wiping with 70% ethanol before opening in a biological safety cabinet. Transfer the vial contents drop-wise into 14 mL of thaw medium in a sterile 15-mL conical tub. Centrifuge cells at 900 rpm for 4 minutes and resuspend in thaw medium. Transfer contents to the T75 tissue culture flask containing Thaw Medium and place flask in a humidified 37C/5% CO2 incubator. Switch to growth medium at first passage.Propagation Method: Aspirate medium, rinse once in DPBS, add 0.25% Trypsin/EDTA and swirl to coat the cell evenly. Add an equal volume of Growth Medium to inactivate Trypsin after 2-3 minutes incubation at 37C. Centrifuge cells at 900 rpm for 4 minutes and resuspend in growth medium. Cell should be passage or fed at least twice a week.Assay Protocol: Harvest cells from culture in growth medium and resuspend in assay medium. 2.2 Dispense 4000 cells/5 uL/well into 1536-well black/clear bottom plates using a Multidrop dispenser. After the cells were incubated at 37C for 5 hours, 23 nL of compounds dissolved in DMSO were transferred to the assay plate by a PinTool resulting in a 217-fold dilution. Incubate the plates for 16 hours at 37C, 5% CO2. Add 1 uL of 6X LiveBLAzer FRET B/G (CCF4-AM) Substrate Mixture to each well using a BioRAPTR dispenser and incubate the plates at room temperature for 2 hours. Measure fluorescence intensity at 460 and 530 nm emission and 405 nm excitation by an Envision detector. Data is expressed as the ratio of 460nm/530nm emissions. Add 4 uL of Cell-titer Glo to each well using BioRAPTR and incubate the plates at room temperature for 2 hours. Measure fluorescence intensity by a VewLux plate reader.
For `CCOP(=S)(OCC)SCCSCC`, the outcome was “inactive”.
`CCCSP(=O)(OCC)Oc1ccc(Br)cc1Cl` (stereo not given) was tested, and the outcome was “inactive”.
With `CCC(CC)Nc1c([N+](=O)[O-])cc(C)c(C)c1[N+](=O)[O-]` the outcome was “inactive”.
`CCOP(=O)(OCC)Oc1cc(C)nc(C(C)C)n1` was tested, and the outcome was “inactive”.
`CCCCSP(=O)(SCCCC)SCCCC` was tested, and the outcome was “inactive”.
`CC(COc1ccc(Oc2ccccc2)cc1)Oc1ccccn1` (stereo not given) was tested, and the outcome was “inactive”.
`CCC(=O)Nc1ccc(Cl)c(Cl)c1` was tested, and the outcome was “inactive”.
`CSC1=N[C@@](C)(c2ccccc2)C(=O)N1Nc1ccccc1` was tested, and the outcome was “inactive”.
With `CCOP(=S)(OCC)Oc1cc(C)nc(C(C)C)n1` the AC50 was 41.7 µM (active).
With `CCCOCC(=Nc1ccc(Cl)cc1C(F)(F)F)n1ccnc1` the AC50 was 48.5 µM (active).
In the case of `CNC(=O)ON=C(SC)C(=O)N(C)C`, the outcome is reported as “inactive”.
For `CC(C)=CC1C(C(=O)OCN2C(=O)C3=C(CCCC3)C2=O)C1(C)C` (stereo not given), the outcome was “inactive”.
For `CC[C@H](C)[C@H]1O[C@]2(C=C[C@@H]1C)C[C@@H]1C[C@@H](C/C=C(\C)[C@@H](O[C@H]3C[C@H](OC)[C@@H](O[C@H]4C[C@H](OC)[C@@H](NC)[C@H](C)O4)[C@H](C)O3)[C@@H](C)/C=C/C=C3\CO[C@@H]4[C@H](O)C(C)=C[C@@H](C(=O)O1)[C@]34O)O2`, the AC50 was 56.9 µM (active).
For `COP(=O)(OC)C(O)C(Cl)(Cl)Cl` (stereo not given), the outcome was “inactive”.
`CCOP(=S)(OCC)Oc1ccc2c(C)c(Cl)c(=O)oc2c1` was tested, and the outcome was “inactive”.
`N#CSCSC#N` was tested, and the AC50 was 18.8 µM (active) and 15.9 µM (active).
For `CON=C(C(=O)OC)c1ccccc1CON=C(C)c1cccc(C(F)(F)F)c1`, the AC50 was 2.24 µM (active).
With `CN1COCN(Cc2cnc(Cl)s2)C1=N[N+](=O)[O-]` the outcome was “inactive”.
With `CSc1nnc(C(C)(C)C)c(=O)n1N` the outcome was “inactive”.
In the case of `CC1(C(=O)Nc2ccc(O)c(Cl)c2Cl)CCCCC1`, the outcome is reported as “inactive”.
With `S=C1NCCN1` the outcome was “inactive”.
With `CCOC(=O)CC(SP(=O)(OC)OC)C(=O)OCC` (stereo not given) the outcome was “inactive”.
In the case of `COc1cc(OC)nc(Sc2cccc(Cl)c2C(=O)O)n1`, the outcome is reported as “inactive”.
In the case of `CCOP(=O)(NC(C)C)Oc1ccc(SC)c(C)c1` (stereo not given), the outcome is reported as “inactive”.
In the case of `CC(Oc1cccc(Cl)c1)C(=O)O` (stereo not given), the outcome is reported as “inactive”.
With `CN(C)NC(=O)CCC(=O)O` the outcome was “inactive”.
`O=c1ccc(=O)[nH][nH]1` was tested, and the outcome was “inactive”.
With `C[N+]1(C)CCCCC1` the outcome was “inactive”.
With `CNc1cnn(-c2cccc(C(F)(F)F)c2)c(=O)c1Cl` the outcome was “inactive”.
`CCCCOC(=O)[C@@H](C)Oc1ccc(Oc2ccc(C#N)cc2F)cc1` was tested, and the outcome was “inactive”.
In the case of `CCOP(=S)(OCC)Oc1ccc([N+](=O)[O-])cc1`, the outcome is reported as “inactive”.
With `CC(=NC#N)N(C)Cc1ccc(Cl)nc1` the outcome was “inactive”.
`CCCOc1nn(C(=O)NS(=O)(=O)c2ccccc2C(=O)OC)c(=O)n1C` was tested, and the outcome was “inactive”.
In the case of `COP(=O)(NC(C)=O)SC` (stereo not given), the outcome is reported as “inactive”.
In the case of `CC(C)N(C(=O)SCC(Cl)=C(Cl)Cl)C(C)C`, the outcome is reported as “inactive”.
With `Nc1nc(N)nc(NC2CC2)n1` the outcome was “inactive”.
In the case of `CN(C)C(=O)Nc1cccc(C(F)(F)F)c1`, the outcome is reported as “inactive”.
For `C#CCC1=C(C)C(OC(=O)C2C(C=C(C)C)C2(C)C)CC1=O` (stereo not given), the outcome was “inactive”.
In the case of `Cc1cc(C2CC2)nc(Nc2ccccc2)n1`, the outcome is reported as “inactive”.
With `CNC(=O)Oc1cccc2c1OC(C)(C)O2` the outcome was “inactive”.
